The list is not random: actives were taken first. Their share in the collection is about 4.2%.
a7 integrin act: activators of alpha7 integrin expression for muscular dystrophy; alpha7betagal myoblasts, beta-gal FDG fluorescence, 48 h; Potency, µM (highest dose often 38.3 µM), for inactives: at the highest dose activation, most hits filed as activators; 350,000 tested, 0.064% active; AID 624291;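 also: 100% = response of the positive control SU9516; nearly all actives have a fitted effect of over 60% in size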
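Alpha7betagal+/- myoblasts (passage 13) were plated 16-24 hr, then exposed to compounds (1:260 dilution of DMSO stock) for 48 hours at 37C. After MPER lysis, β-galactosidase reporter activity was read as FDG fluorescence (ex 480/em 540) after 30 minutes.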
SW480 rereplic: induces DNA re-replication in SW480 colon adenocarcinoma cells | Potency, µM (series often up to 46.1 µM), without a hit: at the top dose re-replication activation, actives largely listed as activators | SW480 DNA re-replication, Hoechst DNA content imaging, 48 h | 340,000 tested, 1.8% active | AID 624297; also: % of control where 0% means no effect; nearly all actives have a fitted effect of over 55% in size
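Hoechst fluorescence of nuclei (405 nm excitation, 500-530 nm emission) measured by plate-scanning imager after 48 hr compound exposure at 37 C; re-replication scored as increased number of nuclei with elevated intensity.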
MCF10A rerep: induces DNA re-replication in MCF 10a normal breast cells | MCF 10A DNA re-replication, Hoechst nuclear intensity, 48 h | Potency, µM (highest dose often 46.1 µM), inactives show top-dose activity, positive = re-replication, hits mostly activators | 350,000 tested, 2.9% active; also: % of control where 0% means no effect; nearly all actives have a fitted effect of over 50% in size
A-T KAP1 phos: potential ataxia-telangiectasia treatments restoring KAP-1 phosphorylation; F2112 A-T fibroblasts, KAP-1 phosphorylation AlphaLISA; neocarzinostatin DNA damage 30 min before lysis; 320,000 tested, 0.19% active; Potency, µM (highest dose often 57.5 µM), inactives show top-dose activation, usual class: activators; also: % of control where 0% means no effect; nearly all actives have a fitted effect of over 45% in size
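ATM-like activity read as KAP-1 phosphorylation via AlphaLISA donor/acceptor antibody pairs after lysis and 6 hr at 25C. Cells were ATM-null patient fibroblasts (F2112, hTERT), dosed 60 min, then exposed to the DSB inducer NCS for 30 min.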
Mito fusion act: mitochondrial division inhibition or fusion activation; 320,000 tested, 0.23% active; AID 485298; Potency, µM (highest dose often 46.1 µM), inactives show at the top dose growth rescue (activation), actives largely listed as activators; S. cerevisiae fusion-defective mutant growth rescue, CellTiterGlo 48 h; also: % of control where 0% means no effect; nearly all actives have a fitted effect of over 45% in size
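Luminescent cell viability in 1536-well qHTS format served as the measure of rescued growth in ts fusion-mutant S. cerevisiae cultured on non-fermentable YPEG for 48 hours at 37C.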
* hit, by the source's call; ? = inconclusive; . = not tested or not shown; [ ] = another dose, or the depositor's remark. Calls follow the shape of the dose curve; as a rule, active = well fitted activation curve with a large enough effect; inconclusive = small, poorly fitted or top-dose-only effect; inactive = no such curve, though single readings can be large or run the other way. Potency is read from the fitted curve at half-maximal effect.

SMILES	a7 integrin act	SW480 rereplic	MCF10A rerep	A-T KAP1 phos	Mito fusion act
Cc1cc(C)n(Cc2ccc(F)cc2)c(=O)c1C#N	-14%	-5%	-4%	.	-5%
C/C(=N\NC(=O)c1ccc(N)cc1)C1CC1	0%	-3%	7%	7%	0%
O=C(CCSc1ccccc1)NNC(=O)c1ccccc1F	-5%	?	10%	10%	3%
COc1ccc(CNC(=O)COC(=O)c2ccccc2OCC(=O)Nc2ccc(SC(F)F)cc2)cc1	-14%	10µM*	-10%	5%	-13%
Cc1cc(-c2nc3cc(F)ccc3s2)ccc1N	2%	18µM*	10µM*	.	.
CC(NC(=O)/C(C#N)=C1\N=C(NC(=O)c2ccco2)c2ccccc21)c1ccccc1 (stereo not drawn)	-12%	-4%	9%	-1%	0%
CC1CC2(C)Oc3ccccc3CC2C(C)C1CNCCCN(C)C (stereo not drawn)	-63%	5.2µM*	7.3µM*	-1%	-26%
Cc1cc(C)n2nc(C(=O)OCC(=O)c3ccccc3)nc2n1	25%	8.2µM*	?	2%	.
CCCCCCSc1cccc(-c2nc3ccc(C)cn3c2NC2CCCCC2)c1	32%	-10%	16%	?	-9%
O=C(CCS(=O)(=O)Cc1ccccc1)N1CCc2ccccc2C1	15%	-9%	0%	4%	2%
CCOC(=O)/C(C#N)=C\c1ccc(O)c(OC)c1	-2%	-22%	?	-10%	-2%
Cc1ccsc1CNc1ncnc2ccc(-c3c(C)noc3C)cc12	.	-1%	5.8µM*	-1%	.
Cc1ccc(-n2c(O)c(C=NCc3ccccn3)c3ccccc3c2=O)cc1C	-16%	?	18%	-3%	15%
Cc1ccc(/C=C/c2nc3ccccc3s2)s1	-5%	11%	?	6%	-4%
C#CCOCCOCCOCCNc1nc(N2CCN(C(=O)CCCCCCCCCCNC(=O)[C@@H](CCSC)n3cc(CCO)nn3)CC2)nc(N2CCN(C(=O)CCCCCCCCCCNC(=O)[C@@H]([C@H](C)O)n3cc(C)nn3)CC2)n1	-5%	-2%	16µM*	8%	1%
COc1cnc(-c2ccccn2)nc1Oc1cccc(C(F)(F)F)c1	.	.	.	1%	0%
Cc1nc(Nc2nc(CSc3ccc(Cl)cc3)cc(=O)[nH]2)nc2ccccc12	-16%	?	12%	-4%	-18%
CC(NC(=O)/C(C#N)=C/c1ccc(N2CCOCC2)cc1)c1ccccc1 (stereo not drawn)	-45%	?	21µM*	4%	29%
O=C(Cn1cnc2sc(-c3ccccc3)cc2c1=O)NCc1ccccc1	-3%[7.66 µM]	16µM*	4.6µM*	.	2%
COc1cc(OC)c(C(=O)C=Cc2ccc(OC)c(OC)c2)c(OC)c1	-30%	18µM*	169%	.	.
CCN(CC)c1ccc(/C=N/NC(=O)c2cc(C)nc3ccccc23)cc1	-22%	3%[9.22 µM]	?	15%	-3%
CC(C(=O)O)c1ccc2c(c1)Cc1cccnc1O2 (stereo not drawn)	.	-3%	-2%	.	.
Cc1ccc(NC(=O)c2ccc(S(=O)(=O)N3CCCC3)cc2)nc1	-22%	2%	?	-5%	11%
CN1CCc2nc3sc(C(=O)C45CC6CC(CC(C6)C4)C5)c(N)c3cc2C1	-40%	21µM*	9.2µM*	23%	2%
COC(=O)C(=Cc1ccc(OCc2ccc([N+](=O)[O-])cc2)c(OC)c1)C(=O)OC	-55%	25%	1.5µM*	-6%	-4%
SMILES	a7 integrin act	SW480 rereplic	MCF10A rerep	A-T KAP1 phos	Mito fusion act
CC(C)Sc1nsc2nc(=O)c(/C=C3\C=Nc4ccccc43)c(N)n12	7%	?	18µM*	-10%	1%
Cc1ccc2nc3c(cc(C(=O)NCc4ccco4)c(=N)n3Cc3ccco3)c(=O)n2c1	?	24%	?	4%	-1%
Cc1oc2c(C)c3oc(=O)c(CCC(=O)O)c(C)c3cc2c1-c1ccccc1	33%	-17%	11%	0%	3.5µM*
O=C1N/C(=C\c2ccccc2)c2ccccc21	-14%	?	18µM*	-1%	4%
N#Cc1cc(-c2ccc(Cl)cc2)cnc1Sc1ccc(F)cc1	-12%	9%	15µM*	5%	4%
C=CCNC(=O)C(=O)c1c(-c2ccccc2)[nH]c2ccccc12	-10%	-2%	1%	-5%	-3%
COc1ccc(/C=N/Nc2cc(N3CCCC3)nc(N3CCCC3)n2)cc1	-63%	9.2µM*	18µM*	3%	-3%
